Test results reported in PubChem BioAssay AID485395 (ICCB-Longwood Screening Facility, Harvard Medical School, 2010).
Among all 120,000 compounds or so, about 55 (0.05%) were called active. The sample holds actives, similar compounds and a random draw of the others, so the mix is not that of the screen. Cut-off read from the data, not from the text of the source: active = inhibition above about 25% (passing the limit was not always enough); inactive = the rest.

System: replicative DNA helicase (DnaC/DnaB), Staphylococcus aureus
Assay: S. aureus DnaC helicase unwinding inhibition – biochemical, fluorescence unwinding readout, primary screen (AID 485395);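 note: 0% = mean of negative control wells and 100% = mean of positive control wells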
Conditions: purified S. aureus helicase, fluorescence unwinding assay; hits give high values; concentration not given here

inhibition, inactive:
Cc1cccc(NC(=O)CNC(=O)c2ccc3c(=O)[nH]c(CN4CCOCC4)nc3c2)c1C 5%
CN(Cc1ccccc1)S(=O)(=O)c1ccc2c3c(cccc13)C(=O)N2 5%
CN(C)CCCNc1c(N)c(=O)oc2ccccc12 27%
O=C(COC(=O)C12CC3CC(CC(Br)(C3)C1)C2)NC1CC1 8%
CC1(C)CCCC2=C1CC1C(=O)N(CCC[N+](C)(C)C)C(=O)C1C2 (stereo unspecified) 6%
Cc1ccc(C(=O)COC(=O)c2cc3cc(Br)ccc3oc2=O)cc1 -19%
CC(C)C(NC(=O)c1ccco1)C(=O)N1CCC(Cc2ccccc2)CC1 (stereo unspecified) -7%
CCSc1nsc(SCC)c1C(=O)O -3%
CCOC(=O)COc1ccc2cc(-c3nc4ccccc4s3)c(=O)oc2c1 -176%
CCCN(CC1CC1)C(=O)CSc1nc(N)cc(N)n1 27%
N#CCCn1cc(/C=c2\sc3nc4ccccc4n3c2=O)c(-c2ccc(F)cc2)n1 4%
NC(=O)CCc1nc(-c2ccccc2)no1 -4%
COc1ccc(Br)cc1CN(C)C(C)C(=O)N1CC(C)OC(C)C1 (stereo unspecified) -12%
COc1ccc(-n2nc(C(=O)NCC(=O)N3CCOCC3)c3ccccc3c2=O)cc1 -25%
CC1CCCCN1S(=O)(=O)c1ccc(I)cc1 (stereo unspecified) 17%
O=C(CSc1ccc2nnc(-c3cccc(F)c3)n2n1)NCc1ccccc1 -3%
CCCn1c(NC(=O)CCCc2nc3ccccc3c(=O)[nH]2)nc2ccccc21 6%
CC1(C)CC(=NNC(N)=S)CC(C)(C)N1 0%
CCCCNC(=O)Cn1c(-c2ccc(C)cc2)noc1=O 10%
N#CNc1nc2ccccc2nc1Cl 2%
CC(C)(C)NC(=O)C(C)(C)Oc1ccc(Cl)cc1 -13%
N#Cc1ccc(OCC(=O)N2CCN(c3ccc(O)cc3)CC2)cc1 12%
O=S1(=O)CCC(N=Cc2cn(-c3ccccc3)nc2-c2ccccc2)C1 (stereo unspecified) 10%
NNC(=O)CNC(=O)c1cccc2ccccc12 17%
CCOC(=O)Cc1sc(NC(C)=O)nc1-c1ccccc1 -9%
Cc1ccc(C)c(C(C)NC(=O)Cc2c(C)noc2C)c1 (stereo unspecified) -13%
O=C(Cc1c(F)cccc1Cl)OCc1ncc(-c2ccccc2)o1 -4%
Cc1ccccc1NC(=O)CSc1nc2ccc(N)cc2s1 -1%
CCOc1ccc2nc(NC(=O)c3ccccc3OC)sc2c1 -8%
CCCc1nnc(SCC(=O)N2CCCC2)n1CCOC 3%
CC1(C)CC(NS(C)(=O)=O)CC(C)(C)N1O 20%
CCOC(=O)c1cnc2c(C)cc(C)cc2c1NCCN(C)C 13%
COC(CNC(=O)c1c[nH]c2ccc(S(=O)(=O)N(C)c3ccc(C(C)C)cc3)cc2c1=O)OC -3%
O=C1CCC(C(=O)NN2C(=O)c3cccc4cccc(c34)C2=O)=NN1 10%
COc1ccccc1C/C(N)=N/OC(=O)c1ccccc1 6%
NC(=O)C12CC3CC(CC(Cl)(C3)C1)C2 -9%
CCOc1cccc(C(=O)NN2CCOCC2)c1 -7%
COc1ccc(OC)c(NC(=O)CSc2nccn2-c2cccc(Cl)c2)c1 3%
CCOC(=O)c1sc2nc(CN3CCCCC3)nc(NC3CC3)c2c1C 16%
[O-][n+]1ccccc1SC1=COCCC1 8%
Cc1cc(C)c2nc(-c3ccco3)cc(C(=O)O)c2c1 5%
Cc1cnc(C(=O)Nc2ccc(S(=O)(=O)NC(C)C)cc2)cn1 -1%
OCc1nc2ccccc2n1CC1CC1(Cl)Cl (stereo unspecified) -17%
Cc1ccc(-c2cc(C(=O)N3CCCCC3C)[nH]n2)cc1C (stereo unspecified) -28%
CCc1n[nH]c(=S)n1/N=C1\C(=O)N(CC(C)C)c2ccccc21 1%
CC(C)CCSc1nc2ccccc2n1CN1CCN(S(=O)(=O)c2ccc(Cl)cc2)CC1 3%
COc1cccc(N=Nc2c(O)[nH]c(=O)[nH]c2=O)c1 7%
NC(=O)Cn1c(=O)n(Cc2ccco2)c(=O)c2ccccc21 16%
CCc1ccccc1NC(=O)Cn1ncc2c(=O)oc3ccccc3c21 4%
NC(=O)C1CCN(C(=O)COc2ccc(Cl)cc2Cl)CC1 0%
Cc1nc(SCC(=O)N2CCCC2)c2c(=O)n(C)c(=O)n(C)c2n1 0%
c1csc(-c2csc(Cc3nc(-c4cccs4)cs3)n2)c1 36%
Cc1nn(C)c(Cl)c1S(N)(=O)=O 8%
CCOCc1c[nH]c(=O)[nH]c1=O 4%
CCOC(=O)c1c(Cc2cccc(C)c2)c[nH]c1-c1ccccc1 9%
Cc1cc(CNCc2nnc3ccccn23)c(C)n1-c1ccnn1C(C)C 7%
O=S1(=O)CC=C(S(=O)(=O)c2ccccc2)C1 2%
Cc1noc(C)c1COC(=O)c1cccc(S(=O)(=O)N(C)C2CCCCC2)c1 -11%
O=C(NCc1ccccc1)N1CCC(CN2CCCCC2)CC1 4%
C=C(C)CNC(=S)NN -24%
COC(=O)c1ccc2c(c1)C(=O)/C(=C\c1ccccc1O)O2 4%
CCOC(=O)N1CCC(NC(=O)Cn2ncc3c(=O)oc4ccc(C)cc4c32)CC1 14%
Cn1nc(NCc2ccc(Cl)cc2)c(=O)n(C)c1=O -8%
CC(C)c1ccccc1N=Cc1ccc2c(c1)OCO2 -15%
CC(C)NC(=O)CCc1c[nH]c2ccccc12 13%
Cc1cc(C(=O)N2CCC(C)CC2)c(C)n1-c1ccc(F)cc1 23%
Nc1nc(N)nc(SCC(=O)N2N=C(c3ccc4ccccc4c3)CC2c2ccccc2)n1 (stereo unspecified) -3%
CCOc1nc(NC(=O)NC(=O)c2cccs2)nc(-c2ccccc2)n1 11%
CCN(CC)c1nc(-c2ccccc2O)nc2ccccc12 -3%
COCC(C)n1c(C)cc(C2=NNC(=Nc3ccc(F)cc3F)SC2)c1C (stereo unspecified) 16%

inhibition, active:
Cc1cc(C)c2nc3nc(C)cc(C)c3c(N)c2c1 77%
